Sampled rows, rich in hits. Any-hit rate of the full collection: about 3.1%.
ERAP1 inh: blocks human ERAP1 aminopeptidase activity; AID 652197; recombinant ERAP1, Leu-AMC fluorescence, 60 min; inhibition, % at 10.7 µM; 340,000 compounds, 0.15% hits;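 active means mean replicate inhibition of at least 30%, or all replicates individually reaching that 30% level; inactive means mean below 30% and not every replicate reaching it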
SIRT5 block: blocks human SIRT5 desuccinylation of peptide; inhibition, % at 15 µM; 330,000 compounds, 1.1% hits; Q9NXA8; Purified SirT5, succinyl-peptide AMC, trypsin-coupled fluorescence; in the data active means inhibition above about 15%
Target sequence (Q9NXA8 whole entry, looked up): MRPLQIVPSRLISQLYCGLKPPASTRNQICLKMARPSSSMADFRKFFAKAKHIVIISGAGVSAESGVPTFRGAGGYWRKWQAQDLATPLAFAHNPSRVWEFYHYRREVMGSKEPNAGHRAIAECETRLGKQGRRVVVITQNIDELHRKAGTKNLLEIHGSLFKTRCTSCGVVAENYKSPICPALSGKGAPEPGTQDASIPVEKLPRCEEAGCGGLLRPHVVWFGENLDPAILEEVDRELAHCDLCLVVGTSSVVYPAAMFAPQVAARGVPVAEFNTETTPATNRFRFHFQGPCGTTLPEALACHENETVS
FGF22 binding: shifts melting point of recombinant human FGF22; Q9HCT0; recombinant FGF22 thermal shift, SYPRO orange fluorescence; percent of sucrose octasulfate shift, DMSO zero; activity (Tm shift, normalised), % at 9.99 µM; 340,000 compounds, 1.5% hits; AID 651658;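 active means mean Tm shift, scaled 0 neutral to 100 positive control, at about 1.3% or above, every replicate too, limit read from the data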
CASP6 VEID inh: inhibitors of human caspase-6; 350,000 compounds, 0.53% hits; P55212; inhibition, % at 12.5 µM; purified caspase-6, Z-VEID-R110 cleavage fluorescence;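 active means mean inhibition across replicates at least about 35%, with every replicate also reaching that limit, limit read from the data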
Target sequence (P55212 24-179 limits assumed): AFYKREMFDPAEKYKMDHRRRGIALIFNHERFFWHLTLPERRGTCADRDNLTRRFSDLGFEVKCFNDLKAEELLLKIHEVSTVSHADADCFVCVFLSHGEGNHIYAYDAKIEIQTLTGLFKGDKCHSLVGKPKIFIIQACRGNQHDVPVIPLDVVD
Target sequence (P55212 194-293 limits assumed): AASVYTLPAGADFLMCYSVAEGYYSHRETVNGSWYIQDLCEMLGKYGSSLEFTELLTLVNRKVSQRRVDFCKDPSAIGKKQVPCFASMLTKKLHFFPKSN
Each line names hits and unclear results; the compound was inactive in the other large screens.

CNC(=O)c1c(NC(=O)c2ccco2)sc(C)c1C	none
O=C1C=C(c2c(O)ccc3ccccc23)c2ccccc2C1=O	none (no result: SIRT5 block)
O=C(NCCCN1CCCC1)c1ccc2c(c1)N(Cc1cccc(Cl)c1)C(=O)c1ccccc1S2(=O)=O	CASP6 VEID inh 65 (no result: SIRT5 block)
Clc1ccccc1CN1CCN(CCCc2ccccc2)CC1	FGF22 binding 43
O=C1N=C(N2CCCCC2)S/C1=C/C1=Cc2ccccc2OC1	none
O=C(O)c1ccc(N2C(=O)CCCC2=O)cc1	none
O=C(COc1ccc(C(=S)N2CCOCC2)cc1)Nc1ccccc1C(F)(F)F	FGF22 binding 44
O=[N+]([O-])c1ccc(Nc2ccccc2)c2nonc12	none
O=C(NCCc1c[nH]c2ccccc12)C(=O)NCC1OCCCN1S(=O)(=O)c1ccc(F)cc1 (stereo not given)	none
CC(Sc1nc(-c2ccc(F)cc2)cs1)C(=O)N1c2ccccc2CC1C (stereo not given)	SIRT5 block 26
CC1(Cc2ccccc2C#N)C(=O)Nc2cc(-c3ccccc3Cl)ccc21 (stereo not given)	none (no result: SIRT5 block)
O=C(CN1C(=O)C2C3CC(C(Br)C3Br)C2C1=O)Nc1ccc(C(=O)O)cc1 (stereo not given)	SIRT5 block 23.1 (no result: ERAP1 inh)
Cc1cccc(NC(=O)CCCSc2nc3ccccc3[nH]2)c1	FGF22 binding 43
C/C=C/c1ccc([C@H]2[C@@H](CO)N(CC3CCCCC3)[C@@H]2CNC(C)C)cc1	SIRT5 block 19 (no result: FGF22 binding)
O=C(NCC[C@@H]1CC[C@H](NC(=O)c2ccccc2F)[C@@H](CO)O1)c1ccc2c(c1)OCO2	SIRT5 block 16.4
COc1ccccc1CNc1ncccc1[N+](=O)[O-]	SIRT5 block 16
O=C(CN1C(=O)S/C(=C\C=C\c2ccccc2)C1=O)Nc1ccc(C(=O)O)cc1	CASP6 VEID inh 44
Cc1ccc(S(=O)(=O)Nc2cccc3c2O[C@@H](CN(C)S(=O)(=O)c2ccc(F)cc2)[C@@H](C)CN([C@@H](C)CO)C3=O)cc1	none (no result: ERAP1 inh, SIRT5 block, CASP6 VEID inh)
O=C(Cc1ccccc1)N1CC(=O)N2[C@H](CO)[C@@H](c3ccc(-c4cccc(F)c4)cc3)[C@@H]2C1	none (no result: FGF22 binding)
Cc1ccc(CNS(=O)(=O)c2ccccc2[N+](=O)[O-])cc1	FGF22 binding 44
O=C(NCC[C@H]1CC[C@@H](NC(=O)Nc2cc(F)ccc2F)[C@H](CO)O1)Nc1ccc(F)cc1	SIRT5 block 32.7
O=C(NCCN=C1NS(=O)(=O)c2ccccc21)c1ccco1	SIRT5 block 20
O=[N+]([O-])c1cc(CN2CCN(c3ccccc3)CC2)c(O)c2ncccc12	FGF22 binding 43
O=C(COc1ccccc1)N/N=C/c1sc(=O)n(Cc2cccc(C(=O)O)c2)c1Cl	SIRT5 block 15.8 (no result: ERAP1 inh)
CN1CC2([N+](=O)[O-])CC=C(OCCO)C([N+](=O)[O-])(C1)C2 (stereo not given)	CASP6 VEID inh 39
COc1ccc(S(=O)(=O)N(C)CC(=O)NCCN2CCOCC2)cc1Cl	none
CC(C)(C)C(=O)Nc1scc(-c2ccc(-c3ccccc3)cc2)c1C(=O)O	none
COC(=O)[C@H]1[C@H](CO)[C@H]2Cn3c(cccc3=O)[C@H]2N1CC1CCCC1	none (no result: FGF22 binding)
CC1CCCC(NC(=O)COC(=O)Cc2ccc(Br)cc2)C1C (stereo not given)	none
COc1ccc2c3c([nH]c2c1)[C@H](CO)N(S(=O)(=O)c1cn(C)cn1)CC31CCN(Cc2ccccc2F)CC1	none
COc1ccccc1C(=O)Nc1ccc2c(c1)C(=O)N(C)C[C@@H](OC)[C@H](C)CN(C)[C@@H](C)CO2	none
O=C(COC(=O)CCC(=O)c1cccs1)NCc1ccccc1	none
Cc1nonc1CN(C)C(=O)c1ccc(OC2CCN(Cc3ccccn3)CC2)cc1	FGF22 binding 44.0
CCCCCCOc1ccc(N2C(=O)CC(N3CCN(CCN=CC4C(=O)CC(C)(C)CC4=O)CC3)C2=O)cc1 (stereo not given)	SIRT5 block 112
COc1ccc(-n2c(SCC(=O)O)nc3sc4c(c3c2=O)CCCC4)cc1	none
NC(N)=Nc1nc(-c2ccccc2)c2ccccc2n1	none
C/C(=N\Nc1ccc(Cl)cc1)c1c(O)cc(C)oc1=O	FGF22 binding 43
C[C@@H]1CN([C@H](C)CO)C(=O)c2cc(-c3ccccc3F)cnc2O[C@@H]1CN(C)C(=O)CN(C)C	none
O=C(CCS(=O)(=O)c1ccc(Br)cc1)Nc1cc(F)ccc1F	CASP6 VEID inh 58.8
O=C(Nc1ccc2c(c1)OCO2)N[C@H]1CC[C@@H](CCNC(=O)C2CCCC2)O[C@@H]1CO	none
CC(=O)N1[C@@H]2c3ccc(C4=CCCCC4)c(=O)n3C[C@H]1[C@H](CO)[C@H]2C(=O)N[C@@H](C)c1ccccc1	none
N#CCCn1cc(C(=O)NCc2ccccc2)c(-c2cccs2)n1	FGF22 binding 43
O=C(O)c1cccc(NC(=O)c2cn(-c3ccccc3)nc2-c2cccc(Br)c2)c1	SIRT5 block 16
O=C(C1CCOCC1)N1C[C@@H]2[C@H](c3ccccc31)[C@H](CO)N2C(=O)Nc1cccc(F)c1	none
Fc1ccc(/C=N/NC(=S)Nc2cccnc2)cc1F	none
CCOc1ccccc1NC(=O)CCS(=O)(=O)c1ccc(Br)cc1	CASP6 VEID inh 70.6
C[C@@H]1CN([C@@H](C)CO)C(=O)c2cc(C#CC3CCCCC3)cnc2O[C@H]1CN(C)Cc1cccnc1	none
S=C(Nc1cccnc1)Nc1cccc2cnccc12	CASP6 VEID inh 44.0
CCCC(=O)Nc1ccc2c(c1)OC[C@H](C)N(C(C)=O)C[C@H](C)[C@@H](OC)CN(C)C2=O	none (no result: FGF22 binding)
CCCNC1(C(N)=O)CCN(Cc2ccccc2)CC1	FGF22 binding 43 (no result: SIRT5 block)
C[C@@H]1CN([C@H](C)CO)C(=O)c2cc(NS(=O)(=O)c3cn(C)cn3)ccc2O[C@@H]1CN(C)Cc1ccccc1	none
